Compound activity: PubChem, The Scripps Research Institute Molecular Screening Center
GPR151 ag: activators of human GPR151, primary screen, cell-based, PathHunter beta-arrestin, luminescence | AID 1508602, 2020 | hit rate 1% among 650,000 | G-protein coupled receptor 151 (Homo sapiens), Q8TDV0 | activation, % at 11.2 µM | PathHunter beta-arrestin GPR151 cells; in the data active = activation above about 4.9%
Target sequence (Q8TDV0 whole entry, looked up): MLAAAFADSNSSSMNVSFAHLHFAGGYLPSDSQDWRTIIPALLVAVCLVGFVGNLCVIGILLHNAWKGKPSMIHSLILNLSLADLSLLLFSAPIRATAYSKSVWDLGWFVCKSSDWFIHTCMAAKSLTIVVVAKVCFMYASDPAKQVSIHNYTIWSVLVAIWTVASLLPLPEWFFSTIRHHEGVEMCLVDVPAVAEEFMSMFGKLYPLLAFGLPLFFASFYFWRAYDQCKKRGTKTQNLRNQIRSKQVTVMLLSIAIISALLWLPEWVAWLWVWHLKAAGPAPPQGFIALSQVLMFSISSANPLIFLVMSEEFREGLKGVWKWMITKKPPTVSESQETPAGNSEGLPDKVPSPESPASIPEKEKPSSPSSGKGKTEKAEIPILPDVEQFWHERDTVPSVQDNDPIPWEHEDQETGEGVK
MITF inh: MITF inhibitors, primary screen, biochemical, AlphaScreen, human | Microphthalmia-associated transcription factor (Homo sapiens), O75030 | AlphaScreen MITF homodimerization, bead proximity signal | inhibition, % at 2.6 µM | hit rate 0.91% among 650,000 | AID 1259374, 2018; in the data active = inhibition above about 50%
TEAD-YAP inh: TEAD-YAP interaction inhibition, primary screen, TEAD-YAP interaction inhibitor project, luminescence, HEK-TIYL cells. hit rate 1.4% among 640,000. AID 1259422, 2018. inhibition, % at 9.12 µM. TEAD-Gal4/YAP UAS-luciferase luminescence; in the data active = inhibition above about 32%
FBW7 act: FBW7 E3 ligase activators, primary screen, biochemical, AlphaScreen, human; AlphaScreen FBW7–phospho-cyclin E peptide binding, activator screen; hit rate 0.13% among 650,000; normalized activity (activation), % at 26.1 µM; F-box/WD repeat-containing protein 7 (Homo sapiens), Q969H0; in the data active = normalized activity above about 1.9%;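 also: purified mutant Fbw7 with reduced substrate affinity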
A number is an active result; - = inactive. The list is not random: actives were taken first. Their share in the collection is about 3.5%.

SMILES	GPR151 ag	MITF inh	TEAD-YAP inh	FBW7 act
CCOc1cc(N2CCOCC2)c(OCC)cc1NS(=O)(=O)c1ccc(F)c(F)c1	-	-	34.5	-
CCOc1ccccc1C(=O)Nc1cc(OC)cc(OC)c1	-	-	-	-
O=C(C1CC1)N1CCN(c2ccc(-c3ccncc3)nn2)CC1	-	-	-	-
COc1cc(C2CC(=O)c3c(ccc4ccccc34)N2)ccc1O (stereo unspecified)	-	-	-	-
Cc1ccc(/C=N/NC(=O)c2cc(Br)ccc2OC(C)C)o1	-	-	46	-
OCC1CCN(C2CCCN(Cc3ccc(-n4cccn4)cc3)C2)CC1 (stereo unspecified)	-	-	-	-
CN(C)CCNc1ccnc2c(-c3cccc(C(N)=O)c3)cnn12	-	-	57.2	-
C(=N\Nc1nc2ccccc2[nH]1)/c1cccc(/C=N/Nc2nc3ccccc3[nH]2)c1	-	-	-	-
COc1ccc(Nc2nc(NCc3ccco3)c3ccccc3n2)cc1	-	-	50	-
Cc1ccccc1-n1c(-c2ccc(Cl)cc2Cl)n[nH]c1=S	-	-	-	1.9
O=C(NCc1ccccn1)C1CC(c2ccccc2F)=NO1 (stereo unspecified)	-	-	-	-
CC(C)Oc1ccc(C(=O)Nc2nnc(-c3ccccn3)o2)cc1	-	-	36	-
Brc1ccc(-c2ccc(C3CCCCC3)cn2)cc1	-	-	63	-
C#CCOCC1CCN(S(=O)(=O)c2ccc3c(c2)CCCC3)CC1	-	-	-	-
Fc1cnc(N/N=C\c2ccc(-c3ccccc3)o2)nc1N1CCOCC1	-	-	-	-
CCc1ccccc1NC(=O)N1CCCC1C(=O)NC(C)(C)C (stereo unspecified)	-	-	-	-
CC(=O)NC(c1ccc(F)cc1)c1ccc2cccnc2c1O (stereo unspecified)	-	-	85.1	-
O=C(NCCc1ccccc1)c1ccc(OC2CCN(C(=O)c3ccsc3)CC2)cc1	-	-	-	-
CCN1C(=O)C2C(c3ccc(O)c(OC)c3)NC(C)(C(=O)OC)C2C1=O (stereo unspecified)	-	-	44.9	-
O=C(NCc1cccs1)C1CCN(C(=O)Nc2ccc(Cl)cc2)CC1	-	-	-	2.4
CCn1c(-c2ccc(Cl)cc2)csc1=Nc1ccc(NC(C)=O)cc1	-	-	80	-
COc1cccc(NC(=O)c2cnc(N3CCN(c4ccccc4OC)CC3)c3ccccc23)c1	-	-	-	-
CCN(CC)c1ncnc2sc(C(=O)NCc3ccccn3)c(C)c12	-	-	-	-
CCc1nnc(NC(=O)CN2CCN(c3ccc(C(C)=O)cc3)CC2)s1	-	-	32	-
CCN(C(C)=O)c1nnc(-c2ccc(C)cc2)s1	-	-	47	-
SMILES	GPR151 ag	MITF inh	TEAD-YAP inh	FBW7 act
C=CCn1c(C)cc(C2=NNC(=NC3CC3)SC2)c1C	-	-	95	-
Fc1cnc(Nc2ccc(Cn3ccnc3)cc2)nc1-c1cc(N2CCOCC2)cc(C(F)(F)F)c1	-	-	40	-
CCOc1cc(CN2CCN(S(=O)(=O)CC)CC2)ccc1OC	-	-	-	-
O=C(O)c1cc(S(=O)(=O)Nc2ccc3c(c2)OCCO3)c(Cl)cc1Cl	-	-	36	-
O=C(Nc1noc2ncccc12)c1ccccc1Cl	-	-	94	-
O=C(CSc1ccsc1[N+](=O)[O-])Nc1cc(F)ccc1F	-	-	32.1	-
NC1=NN(c2ccccc2)C(=O)C1	-	-	-	-
CNC(=O)c1ccccc1Nc1cc(Nc2ccc(N3CCN(C)CC3)cc2OC)ncc1C(F)(F)F	-	-	85	-
Cc1ccn2c(-c3csc(Nc4ccc(S(N)(=O)=O)cc4)n3)c(C)nc2c1	-	-	-	-
Cc1cnc(Nc2ccc(N3CCNCC3)cc2)cc1Nc1ccccc1C(N)=O	-	-	32.8	-
O=C(Nc1cc(Cl)cc(Cl)c1)c1ccccn1	-	-	-	-
COc1cccc(CNc2cccc(F)c2)c1OC	-	-	-	-
COc1ccc(C2CC(=O)C=C(Nc3cc(C)ccc3O)C2)cc1 (stereo unspecified)	-	-	-	-
Cc1c(C(=O)Nc2ccc3c(c2)OCCO3)sc2ncn(Cc3ccccc3F)c(=O)c12	-	-	-	-
COc1ccc(-c2c[n+]3c(n2-c2c(C)n(C)n(-c4ccccc4)c2=O)CCCCC3)cc1	-	-	-	-
COc1ccc(-c2cnc(N3CCC4(CC3)OCCO4)nc2)cc1	-	-	-	-
CC(C)OC(=O)CSc1ccc(S(C)(=O)=O)cc1[N+](=O)[O-]	-	-	-	-
CN(C)c1ccc(-c2ccc(OC3CCNCC3)cc2)cn1	-	-	57	-
Cc1cccn2c(CN3CCN(Cc4cccs4)CC3)c(C(=O)N3CCOCC3)nc12	-	-	-	-
O=C(N/N=C/c1c(O)ccc2ccccc12)c1ccccc1O	-	-	75	-
O=C(c1ccn(-c2ccnc(Nc3ccc(N4CCOCC4)cc3)c2)n1)N1CCC(O)CC1	-	-	60	-
Cc1ccc2oc(C(=O)Nc3ccccc3C#N)c(C)c2c1	-	-	-	-
CC(=O)Nc1cc(CNCc2ccc3c(c2)Cc2ccccc2-3)cc(C(=O)N2CCCC2)c1	-	-	-	-
CC(=O)Nc1ccc(Nc2cc(C)nc3c(C)cc(C)cc23)cc1	-	-	-	-
CCOC(=O)c1ccccc1N=NNc1ccc(C(=O)OC)cc1	-	-	-	-
SMILES	GPR151 ag	MITF inh	TEAD-YAP inh	FBW7 act
O=C(CC1(c2ccccc2)CC(=O)N(Cc2cccs2)C1=O)N1CCc2ccccc2C1 (stereo unspecified)	-	-	-	-
COC(=O)C1(C(F)(F)F)N=C2C(C)=CC=CN2C(c2cccc(Cl)c2)=N1 (stereo unspecified)	-	-	-	-
COc1cccc(N2C(=O)NC(=O)/C(=C/c3ccc([N+](=O)[O-])o3)C2=O)c1	-	67	-	-
COc1ccc(OC)c(CN2CCSCC2)c1	-	-	-	-
COc1cc(-c2c3cc(O)c(=O)cc-3oc3cc(O)c(O)cc23)cc(Cl)c1OC	-	98	-	-
COC(=O)c1ccc(NC(=O)c2c(NCc3cccc(OC)c3OC)sc3c2CCCC3)cc1	-	-	-	-
Cc1ccccc1Cn1cc(C=C2C(=O)N(C)C(=O)N(C)C2=O)c2ccccc21	-	-	-	-
CC(C)(C)c1ccc(C(=O)Nc2sccc2C(N)=O)cc1	-	-	69	-
COc1cc(C(=O)N2CCN(Cc3cccc(Cl)c3)CC2)cc(OC)c1OC	-	-	-	-
c1cncc(-c2csc(Nc3ccnc(Nc4ccc(N5CCOCC5)cc4)c3)n2)c1	-	-	33	-
COc1ccc(/C=N/Nc2ncnc3nc[nH]c23)cc1	-	-	58.1	-
COc1ccc(CCNc2cc(C)nc(Nc3ccc(N4CCOCC4)cc3)n2)cc1	-	-	60.3	-
CCN(CC)CCn1c2ccccc2n2cc(-c3ccc(Cl)c(Cl)c3)nc12	-	-	-	6.2
